Drawing on PubChem BioAssay (Tox21), this text covers Potency and activity change, negative = inhibition for 37 molecules.

“And” between values parts separate entries of the source, which are not always exact repeats. Equal values may be shown once. Records with an inconclusive call do not appear. Values without a mark were called inactive. The source made the active and inactive calls. The call rests on the fitted dose curve; in most records, active means well fitted curve in the direction sought with a large enough effect in the repeat runs; inconclusive means weak or mixed curves; inactive means no such curve, though single readings can be large; an effect the other way counts as inactive or inconclusive.

The target of test [1] is Cytochrome P450 2C19 (Homo sapiens) (UniProt P33261). Nature of the test: Cytochrome P450 Family 2 Subfamily C Member 19 (CYP2C19) small molecule antagonists: luciferase reporter qHTS assay (AID 1671197). Further: nearly all actives have a fitted effect of over 65% in size. The settings on record: P450-Glo CYP2C19 enzyme, luciferin luminescence, 1 h; series mostly up to 115 µM. The essentials: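 Light output is proportional to CYP2C19 activity: proluciferin substrate is converted to luciferin, then detected by a luciferin detection reagent that also stops the 1 h, 37C NADPH-driven reaction. Ketoconazole serves as positive control.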
Cytochrome P450 2C19 (Homo sapiens), sequence (P33261 whole entry, looked up): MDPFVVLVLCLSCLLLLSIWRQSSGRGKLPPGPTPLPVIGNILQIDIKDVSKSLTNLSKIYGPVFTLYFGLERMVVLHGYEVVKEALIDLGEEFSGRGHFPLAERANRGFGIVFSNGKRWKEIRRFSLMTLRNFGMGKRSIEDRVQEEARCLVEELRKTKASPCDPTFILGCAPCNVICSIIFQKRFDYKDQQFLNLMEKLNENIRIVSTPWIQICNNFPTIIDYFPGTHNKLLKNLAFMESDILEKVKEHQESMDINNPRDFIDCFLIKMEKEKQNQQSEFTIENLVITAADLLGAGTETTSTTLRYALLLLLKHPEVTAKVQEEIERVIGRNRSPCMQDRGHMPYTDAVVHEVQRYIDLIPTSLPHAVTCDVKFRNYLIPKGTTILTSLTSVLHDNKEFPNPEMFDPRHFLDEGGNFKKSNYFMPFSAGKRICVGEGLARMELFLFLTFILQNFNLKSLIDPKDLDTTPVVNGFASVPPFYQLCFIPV

The target of test [2] is Cytochrome P450 1A2 (Homo sapiens) (UniProt P05177). Briefly: Cytochrome P450 Family 1 Subfamily A Member 2 (CYP1A2) small molecule antagonists: luciferase reporter qHTS assay (AID 1671199). Further: nearly all actives have a fitted effect of over 50% in size. The following applies: P450-Glo CYP1A2 enzyme, luciferin luminescence, 1 h; series mostly up to 115 µM. In outline:
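Luminescence from luciferin formed by CYP1A2 from a proluciferin substrate, read 20 min after detection reagent. Compound was pre-incubated 10 min with enzyme-substrate, and reaction started with NADPH regeneration solution for 1 h at room temperature; furafylline control.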
For orientation: A reporter such as luciferase makes a cellular process visible.

In test [3] the target is Voltage-gated inwardly rectifying potassium channel KCNH2 (Homo sapiens) (UniProt Q12809). Nature of the test: Human Ether-a-go-go-Related Gene (hERG) channel small molecule antagonists: fluorescence cell-based qHTS assay (AID 1671200). Further: nearly all actives have a fitted effect of over 50% in size.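 On activity change, negative = inhibition: hERG-expressing U2OS cells given a thallium stimulus after FluxOR II dye loading.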 The following applies: hERG-U2OS cells, FluxOR thallium flux fluorescence; series mostly up to 76.8 µM. In outline:
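Quantitative HTS in hERG-U2OS cells: thallium entry through the channel reports activity, read as continuous 480/540 nm fluorescence over 2 min after stimulus addition.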
Background: Block of hERG is tested as a sign of cardiac risk.

Test [4] deals with Cytochrome P450 3A4 (Homo sapiens) (UniProt P08684). Nature of the test: Cytochrome P450 Family 3 Subfamily A Member 4 (CYP3A4) small molecule antagonists: luciferase reporter qHTS assay (AID 1671201). Further: nearly all actives have a fitted effect of over 50% in size. The settings on record: P450-Glo CYP3A4 enzyme, luciferin luminescence, 1 h; series mostly up to 115 µM. The essentials:
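Inhibition of CYP3A4 is measured as loss of light: the enzyme converts a proluciferin substrate to luciferin, detected luminescently. Reaction ran 1 h at room temperature with NADPH regeneration after a 10 min compound preincubation.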

Test [5] addresses Cytochrome P450 2C9 (Homo sapiens) (UniProt P11712). Briefly: Cytochrome P450 Family 2 Subfamily C Member 9 (CYP2C9) small molecule antagonists: luciferase reporter qHTS assay (AID 1671198). Further: nearly all actives have a fitted effect of over 50% in size. The settings on record: P450-Glo CYP2C9 enzyme assay, luciferin luminescence; series mostly up to 115 µM. The essentials:
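P450-Glo proluciferin substrate with CYP2C9 enzyme; 10 min RT preincubation, then NADPH regeneration 1 h at 37C; luciferin detection reagent 20 min RT, luminescence in relative luminescence units.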
On the % scale 0 is the no-effect control and ±100 the full control effect; potency means the concentration at half of the fitted maximal effect.

Cytochrome P450 2C9 (Homo sapiens), sequence (P11712 whole entry, looked up): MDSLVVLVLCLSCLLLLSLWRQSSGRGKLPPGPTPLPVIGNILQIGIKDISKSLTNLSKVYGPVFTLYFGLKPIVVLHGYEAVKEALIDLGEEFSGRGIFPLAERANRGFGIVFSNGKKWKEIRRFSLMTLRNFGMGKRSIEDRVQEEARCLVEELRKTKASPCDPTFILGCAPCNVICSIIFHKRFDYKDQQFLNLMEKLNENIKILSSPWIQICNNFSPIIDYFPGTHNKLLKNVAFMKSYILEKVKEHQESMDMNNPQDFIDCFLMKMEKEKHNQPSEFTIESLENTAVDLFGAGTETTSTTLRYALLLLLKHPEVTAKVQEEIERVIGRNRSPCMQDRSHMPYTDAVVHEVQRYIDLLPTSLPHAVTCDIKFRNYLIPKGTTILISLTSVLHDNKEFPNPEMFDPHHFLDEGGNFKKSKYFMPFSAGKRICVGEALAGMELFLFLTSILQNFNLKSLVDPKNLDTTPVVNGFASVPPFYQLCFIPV
Voltage-gated inwardly rectifying potassium channel KCNH2 (Homo sapiens), sequence (Q12809 whole entry, looked up): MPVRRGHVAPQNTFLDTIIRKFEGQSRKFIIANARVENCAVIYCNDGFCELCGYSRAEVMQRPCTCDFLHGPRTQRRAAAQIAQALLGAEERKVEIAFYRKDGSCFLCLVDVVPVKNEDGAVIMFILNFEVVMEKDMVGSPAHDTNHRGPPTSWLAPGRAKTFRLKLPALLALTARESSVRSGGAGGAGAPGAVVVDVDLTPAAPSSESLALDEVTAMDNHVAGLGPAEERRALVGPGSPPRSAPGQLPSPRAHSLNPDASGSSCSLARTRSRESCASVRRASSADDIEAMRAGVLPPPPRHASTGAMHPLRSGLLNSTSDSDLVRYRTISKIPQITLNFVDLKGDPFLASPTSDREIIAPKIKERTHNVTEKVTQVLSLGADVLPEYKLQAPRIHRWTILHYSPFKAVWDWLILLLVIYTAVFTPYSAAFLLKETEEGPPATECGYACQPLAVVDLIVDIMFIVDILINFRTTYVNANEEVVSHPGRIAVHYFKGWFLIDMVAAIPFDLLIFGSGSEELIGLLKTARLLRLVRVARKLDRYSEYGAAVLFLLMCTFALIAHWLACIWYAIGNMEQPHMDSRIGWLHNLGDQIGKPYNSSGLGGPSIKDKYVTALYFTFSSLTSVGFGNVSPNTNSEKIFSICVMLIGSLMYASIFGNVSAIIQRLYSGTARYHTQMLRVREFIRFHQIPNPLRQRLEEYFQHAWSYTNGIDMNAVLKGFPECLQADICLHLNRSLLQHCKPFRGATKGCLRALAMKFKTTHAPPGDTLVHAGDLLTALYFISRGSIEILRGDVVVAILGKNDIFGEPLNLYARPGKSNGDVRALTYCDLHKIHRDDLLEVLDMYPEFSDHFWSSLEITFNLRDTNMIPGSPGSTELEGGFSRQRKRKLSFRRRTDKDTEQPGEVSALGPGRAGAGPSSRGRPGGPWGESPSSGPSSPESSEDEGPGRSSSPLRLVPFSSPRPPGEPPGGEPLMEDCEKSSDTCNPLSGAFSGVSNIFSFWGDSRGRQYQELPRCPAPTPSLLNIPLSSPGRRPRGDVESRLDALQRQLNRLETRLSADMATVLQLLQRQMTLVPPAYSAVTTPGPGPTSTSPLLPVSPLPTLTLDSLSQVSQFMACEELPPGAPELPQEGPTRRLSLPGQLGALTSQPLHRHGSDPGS
Cytochrome P450 3A4 (Homo sapiens), sequence (P08684 whole entry, looked up): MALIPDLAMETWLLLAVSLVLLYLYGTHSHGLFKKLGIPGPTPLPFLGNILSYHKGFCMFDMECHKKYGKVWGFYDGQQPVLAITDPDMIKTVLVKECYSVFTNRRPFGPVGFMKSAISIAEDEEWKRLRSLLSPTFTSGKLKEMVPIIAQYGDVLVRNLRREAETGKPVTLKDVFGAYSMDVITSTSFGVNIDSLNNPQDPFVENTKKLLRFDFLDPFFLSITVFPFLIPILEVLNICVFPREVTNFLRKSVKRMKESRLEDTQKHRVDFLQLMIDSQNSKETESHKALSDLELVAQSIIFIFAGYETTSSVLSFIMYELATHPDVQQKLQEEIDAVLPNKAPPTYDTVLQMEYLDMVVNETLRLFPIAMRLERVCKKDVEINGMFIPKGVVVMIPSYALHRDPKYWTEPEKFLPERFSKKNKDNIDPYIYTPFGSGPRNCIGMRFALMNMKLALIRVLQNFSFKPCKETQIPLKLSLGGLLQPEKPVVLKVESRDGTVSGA
Cytochrome P450 1A2 (Homo sapiens), sequence (P05177 whole entry, looked up): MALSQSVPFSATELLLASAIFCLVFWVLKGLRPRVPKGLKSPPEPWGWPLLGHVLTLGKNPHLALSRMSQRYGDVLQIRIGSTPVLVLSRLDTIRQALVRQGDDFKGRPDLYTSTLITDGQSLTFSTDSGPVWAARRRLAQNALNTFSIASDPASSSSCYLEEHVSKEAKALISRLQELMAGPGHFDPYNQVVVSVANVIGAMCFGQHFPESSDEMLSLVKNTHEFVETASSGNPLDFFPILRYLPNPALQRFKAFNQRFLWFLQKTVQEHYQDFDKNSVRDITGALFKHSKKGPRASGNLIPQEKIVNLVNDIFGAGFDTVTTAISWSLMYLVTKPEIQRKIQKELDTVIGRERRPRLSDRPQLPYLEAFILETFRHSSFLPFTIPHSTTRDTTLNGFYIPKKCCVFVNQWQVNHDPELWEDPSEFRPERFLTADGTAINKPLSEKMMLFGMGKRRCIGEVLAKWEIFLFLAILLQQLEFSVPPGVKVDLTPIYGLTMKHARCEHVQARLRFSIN

Turning to `CCC(=O)C(=O)CC`, the Potency is 41.6 µM (active) in test [1] and 5.88 µM (active) in test [4]. Besides, the Potency result in test [2] and in test [3] was “inactive” each time.
On to `Cc1c(C)c([N+](=O)[O-])c(C(C)(C)C)c([N+](=O)[O-])c1C`, for which the Potency in test [1] was 28.3 µM (active); in test [5] it was 35.6 µM (active). In test [4], the Potency result was “inactive”.
Turning to `CN(C)c1ccc(C(=C2C=CC(=[N+](C)C)C=C2)c2ccc(N(C)C)cc2)cc1`, the Potency in test [1] was 19.9 µM (active) and 22.4 µM (active) and 21.9 µM (active); in test [3] it was 3.45 µM (active) and 3.47 µM (active) and 2.68 µM (active).
With `Oc1cc(Cl)cc(Cl)c1Cl`, the Potency entry in test [1], in test [3] and in test [4] was “inactive” in each case. Also, the Potency in test [2] is 16.3 µM (active).
Take `CNc1ccc([N+](=O)[O-])cc1`: the Potency in test [1] and in test [2] was 35.7 µM (active) in each case. Moreover, the Potency result in test [3] and in test [4] was “inactive” in each case.
Consider `COc1cccc(OC)c1C(=O)O`, for which the Potency result in test [1], in test [5], in test [3] and in test [4] was “inactive” throughout.
Regarding `C=CC(=O)Nc1cc2c(Nc3ccc(F)c(Cl)c3)ncnc2cc1OCCCN1CCOCC1`, the Potency entry in test [1], in test [2] and in test [3] was “inactive” in each case. Moreover, the Potency in test [4] is 12.3 µM (active).
In the case of `CC(C)(C)c1ccc(C(O)CCCN2CCC(C(O)(c3ccccc3)c3ccccc3)CC2)cc1` (stereo unspecified), the Potency entry in test [1] and in test [2] was “inactive” each time.
In the case of `CC(C(=O)O)c1ccc2c(c1)[nH]c1ccc(Cl)cc12` (stereo unspecified), the Potency entry in test [1] and in test [3] was “inactive” each time.
For `Fc1ccc(C(c2ccc(F)cc2)N2CCNCC2)cc1`, the Potency result in test [1], in test [5] and in test [4] was “inactive” each time.
For `Cc1ccc(N/N=c2\c(=O)cc/c(=N\Nc3ccc(S(=O)(=O)O)cc3)c2=O)c(C)c1`, the results for the Potency in test [1] and in test [5] were 79.6 µM (active) and 35.6 µM (active), respectively. The Potency result in test [3] and in test [4] was “inactive” throughout.
Consider `CCO[Si](OCC)(OCC)OCC`, for which the Potency entry in test [1], in test [5], in test [3] and in test [4] was “inactive” throughout.
For `NC(=O)c1cccc([N+](=O)[O-])c1`, the Potency entry in test [1], in test [5], in test [3] and in test [4] was “inactive” throughout.
`CCCCCCCCCCCC(=O)OCC(C)OC(=O)CCCCC(=O)O` (stereo unspecified): the Potency entry in test [1] and in test [3] was “inactive” in each case. The Potency in test [5] was 7.76 µM (active); in test [4] it was 8.71 µM (active).
On to `CCCCCc1ccc(Cl)cc1`, for which the Potency entry in test [1], in test [2] and in test [4] was “inactive” throughout.
Regarding `CCCCOC(=O)CO`, the Potency entry in test [1], in test [5], in test [3] and in test [4] was “inactive” throughout.
Consider `CCCC[P+](C)(CCCC)CCCC`, for which the Potency result in test [1], in test [5] and in test [4] was “inactive” throughout.
On to `O=C(Oc1ccccc1)Oc1ccccc1`, for which the Potency is 79.3 µM (active) in test [1] and 35.4 µM (active) in test [2]. Further, the Potency entry in test [3] and in test [4] was “inactive” throughout.
Regarding `CCCCCCCCCCCCCCCC[N+](C)(C)CC`, the Potency result in test [1] and in test [2] was “inactive” in each case.
For the molecule `O=C(/C=C/c1ccccc1)OC/C=C/c1ccccc1`, the values for the Potency in test [1] and in test [5] were 35.6 µM (active) and 31.7 µM (active), respectively. Further, the Potency entry in test [4] is “inactive”.
As to `CCCCCCCCCCOC(=O)c1ccccc1C(=O)OCCCCCCCC`, the Potency result in test [1], in test [2], in test [3] and in test [4] was “inactive” in each case.
In the case of `OCC(F)(F)F`, the Potency in test [1] is 74.8 µM (active). Besides, the Potency entry in test [5], in test [3] and in test [4] was “inactive” throughout.
On to `Cc1c(N)cccc1C(F)(F)F`, for which the Potency entry in test [1], in test [5], in test [3] and in test [4] was “inactive” in each case.
`C1CCC(SSC2CCCCC2)CC1`: the Potency result in test [1], in test [3] and in test [4] was “inactive” throughout. Also, the Potency in test [2] is 25.2 µM (active).
With `CC(C)CCOC(=O)/C=C/c1ccccc1`, the Potency in test [1] is 63.5 µM (active); in test [5] it was 40.1 µM (active). Further, in test [4], the Potency result is “inactive”.
As for `C=CCn1c(=O)n(CC=C)c(=O)n(CC=C)c1=O`, the figures for the Potency in test [1], in test [2] and in test [4] were 1.12 µM (active), 31.6 µM (active) and 2.82 µM (active), respectively. Moreover, the Potency result in test [3] is “inactive”.
In the case of `Cc1cc(C(C)(C)C)c(O)c(C)c1Cn1c(=O)n(Cc2c(C)cc(C(C)(C)C)c(O)c2C)c(=O)n(Cc2c(C)cc(C(C)(C)C)c(O)c2C)c1=O`, the Potency was 6.33 µM (active) in test [1] and 7.97 µM (active) in test [4]. The Potency result in test [3] was “inactive”.
In the case of `CCC(CC)C(C)CCOC(C)=O` (stereo unspecified), the Potency result in test [1], in test [2], in test [3] and in test [4] was “inactive” in each case.
Turning to `C=CCCC(=O)/C=C/C1C(C)=CCCC1(C)C` (stereo unspecified), the Potency in test [1] is 17.8 µM (active). Also, in test [2], the Potency result is “inactive”.
For `CC(=O)OCC=C(C)C`, the Potency result in test [1], in test [5], in test [3] and in test [4] was “inactive” each time.
Turning to `CCC(COC(=O)CCS)(COC(=O)CCS)COC(=O)CCS`, the Potency in test [1] is 5.64 µM (active); in test [5], 28.3 µM (active); in test [4], 3.56 µM (active).
Consider `CC(C)(C)CC(C)(C)c1ccc(Nc2ccc(C(C)(C)CC(C)(C)C)cc2)cc1`, for which the results for the activity change, negative = inhibition in test [1] and in test [3] were -21.4% [at 10.5 µM] and 0.578% [at 6.97 µM], respectively.
Take `C=Cc1ccccc1C=C`: the Potency entry in test [1] and in test [3] was “inactive” in each case.
On to `CC/C=C\CCCCCO`, for which the Potency result in test [1], in test [5], in test [3] and in test [4] was “inactive” in each case.
As for `O=C(O)Cc1ccccc1Nc1c(Cl)cccc1Cl`, the Potency result in test [1], in test [2], in test [3] and in test [4] was “inactive” each time.
In the case of `CCOC(=O)NNc1ccc(N(CC)CC(C)O)nn1` (stereo unspecified), the Potency entry in test [5] was “inactive”.
For `COCCOc1cc2cc(C(=O)NC3CCN(C(C)C)CC3)n(CC(=O)Nc3ccc(Cl)cn3)c2cn1`, the Potency result in test [3] and in test [4] was “inactive” in each case.
